# Experimental data reported in PubChem BioAssay (NCATS).
# Inconclusive results are not listed. Entries that show only a call come without a potency. Active and inactive are the calls of the source. Calls follow the shape of the dose curve; as a rule, active = well fitted curve in the direction sought with a large enough effect; inconclusive = small, poorly fitted or top-dose-only effect, or another doubt; inactive = no such curve, though single readings can be large; an effect the other way counts as inactive or inconclusive.
# How the values were obtained:
# [1] = Vero cells viability qHTS for Zika virus inhibitors (AID 1347167)
# In short: (§1)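 Counter-screen for cytotoxicity of hits from NS2B-NS3 protease qHTS. Overnight-attached cells (2.5 x 10^5 cells/mL, DMEM/4% FBS) were dosed in titration, incubated 24 to 48 hours, then assayed by CellTiter Glo.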
# [2] = HepG2 cells viability qHTS for Zika virus inhibitors (AID 1347168)
# In short: as §1
# [3] = Tertiary RLuc qRT-PCR qHTS assay for Zika virus inhibitors (AID 1347169); also: top concentration of the series differs between compounds; nearly all actives have a fitted effect of over 55% in size
# In short: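 Vero cells (1,000/well) infected with recombinant ZIKV-RLuc (Cambodian) at MOI 1-2 after compound addition, 48-72 hrs at 37 degrees C. Live-cell Renilla luciferase substrate added; luminescence read after 1-1.5 hrs.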
# [4] = qHTS to identify inhibitors of the type 1 interferon - major histocompatibility complex class I in skeletal muscle: primary screen against the NCATS LOPAC collection (AID 1347405);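 also: lytic HiBiT luminescence reporting HLA-B protein level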
# In short: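 Cells: C25cl48 human myoblasts, HiBiT-tagged HLA-B*08:01, stimulated with IFN-beta 4.0 ng/ml. Compounds are titrated 1:4.3 over 7 points from 46 uM final and incubated 24 hrs; endogenous MHC class I is quantified by HiBiT lytic luminescence.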
# [5] = qHTS to identify inhibitors of the type 1 interferon - major histocompatibility complex class I in skeletal muscle: primary screen against the NCATS Pharmaceutical Collection (AID 1347407);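 also: luminescence of HiBiT knocked into endogenous HLA-B as interferon-induced MHC class I level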
# In short: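 Immortalized human myoblasts (C25cl48) with HiBiT knocked into endogenous HLA-B*08:01 were stimulated with 4.0 ng/ml IFN-beta and treated with compounds ([…] top 46 uM) for 24 hrs at 37 C. HiBiT lytic luminescence read.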
# [6] = qHTS for inhibitors of adenylyl cyclases using a fission yeast platform: a pilot screen against the NCATS LOPAC library (AID 1347410)
# In short: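 S. pombe CHP2027 (AC9-GNAS-PDE4D2) carrying PKA-repressed fbp1-GFP, incubated 18 h at 30C in EMM with LOPAC compounds at up to 57 uM. GFP gain-of-signal read by laser scanning cytometry; DMSO negative control.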
# [7] = qHTS to identify inhibitors of the type 1 interferon - major histocompatibility complex class I in skeletal muscle: primary screen against the NCATS Mechanism Interrogation Plate v5.0 (MIPE) Libary (AID 1347411); also: nearly all actives have a fitted effect of over 65% in size; also: potency is read from the fitted curve at half-maximal effect
# In short: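 Cells were genome-edited human myoblasts carrying a HiBit tag on endogenous HLA-B. They were treated with IFN-beta (4.0 ng/ml) and titrated compounds (top 46 uM) for 24 hrs before lytic HiBiT detection.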
# [8] = molecular target: Protein phosphatase 1D (Homo sapiens) (UniProt O15297); test: RapidFire Mass Spectrometry qHTS Assay for Modulators of WT P53-Induced Phosphatase 1 (WIP1) (AID 1347424);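 also: amount of dephosphorylated VEPPL-S-QETFS peptide product formed by WIP1; series mostly up to about 63 µM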
# In short: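 WIP1 (10 nM final) was preincubated 1 h at room temperature with compounds in Tris-HCl pH 7.5, 30 mM MgCl2, TCEP, EGTA, BSA; 2 uM VEPPL-pS-QETFS phosphopeptide was added for 5 min, quenched with formic acid, and dephosphorylated product quantified by RapidFire MS.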
# [9] = molecular target: Protein phosphatase 1D (Homo sapiens) (UniProt O15297); test: Rhodamine-PBP qHTS Assay for Modulators of WT P53-Induced Phosphatase 1 (WIP1) (AID 1347425)
# In short: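 Steps: enzyme with Rh-PBP sensor and compounds, room-temperature incubation of 1 hr, baseline read, addition of VEPPL-pS-QETFS (10 uM final), kinetic fluorescence reads at 525/598 nm. Activity equals final minus baseline signal.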
# Sequence of Protein phosphatase 1D (Homo sapiens) (O15297 whole entry, looked up): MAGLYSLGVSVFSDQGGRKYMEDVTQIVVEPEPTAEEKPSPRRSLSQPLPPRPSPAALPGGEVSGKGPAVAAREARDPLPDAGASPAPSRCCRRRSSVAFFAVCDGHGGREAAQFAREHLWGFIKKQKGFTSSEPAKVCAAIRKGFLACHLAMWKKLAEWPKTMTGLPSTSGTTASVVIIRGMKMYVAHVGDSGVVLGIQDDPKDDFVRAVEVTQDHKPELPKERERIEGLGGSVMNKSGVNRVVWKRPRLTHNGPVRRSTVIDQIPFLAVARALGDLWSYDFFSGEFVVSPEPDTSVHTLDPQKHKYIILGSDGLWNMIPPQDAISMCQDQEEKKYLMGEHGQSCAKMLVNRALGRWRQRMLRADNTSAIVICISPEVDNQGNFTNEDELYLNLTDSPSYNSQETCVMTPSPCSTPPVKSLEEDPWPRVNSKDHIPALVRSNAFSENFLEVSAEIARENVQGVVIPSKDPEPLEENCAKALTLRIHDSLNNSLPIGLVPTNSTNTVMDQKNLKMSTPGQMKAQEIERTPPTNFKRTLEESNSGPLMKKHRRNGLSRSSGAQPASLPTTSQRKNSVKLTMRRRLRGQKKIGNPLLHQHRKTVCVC
compound,measurement,setting,value
CCn1cc(C(=O)O)c(=O)c2cc(F)c(N3CCNC(C)C3)c(F)c21 (configuration not stated),outcome,[1],inactive
same,outcome,[2],inactive
same,Potency,[3],inactive
same,Potency,[4],inactive
same,outcome,[5],inactive
same,outcome,[6],inactive
same,Potency,[7],inactive
same,Potency,[8],inactive
same,outcome,[9],inactive
NCCc1ccc(O)c(O)c1,Potency,[4],inactive
same,outcome,[5],inactive
same,outcome,[6],inactive
same,Potency,[7],inactive
same,Potency,[8],inactive
same,outcome,[9],inactive
CNC(=O)c1ccccc1Sc1ccc2c(/C=C/c3ccccn3)n[nH]c2c1,Potency,[8],inactive
CCC(C)n1ncn(-c2ccc(N3CCN(c4ccc(OC[C@H]5CO[C@](Cn6cncn6)(c6ccc(Cl)cc6Cl)O5)cc4)CC3)cc2)c1=O (some centres not stated),Potency,[8],inactive
OCCn1cc(-c2cnc3nnn(Cc4ccc5ncccc5c4)c3n2)cn1,Potency,[7],inactive
COc1ccccc1[C@H](c1cccc2ccccc12)[C@@](C)(C#N)C(=O)N1CCC(c2cccc(C(F)(F)F)c2)CC1,Potency,[7],inactive
NC(=O)c1ccc(-c2nc(-c3ccc4c(c3)OCCO4)c(-c3ccccn3)[nH]2)cc1,Potency,[7],inactive
CCCCCCCc1ccc(CCc2cccc(O)c2C(=O)O)cc1,Potency,[7],inactive
Nc1ncnc2nc(-c3ccc(N4CCOCC4)nc3)cc(-c3cccc(Br)c3)c12,Potency,[7],inactive
Cn1cnc2c(F)c(Nc3ccc(Br)cc3Cl)c(C(=O)NOCCO)cc21,Potency,[7],inactive
same,Potency,[8],inactive
same,outcome,[9],inactive
COc1ccc(COc2cc3oc(=O)c4cc(C(C)O)ccc4c3cc2OC)cc1 (configuration not stated),Potency,[7],inactive
OC[C@H](Cc1ccccc1)Nc1nc(Oc2ccc3c(c2)CCC3)nc2c1ncn2Cc1ccc(-c2ccccc2)cc1,Potency,[7],inactive
NC(=O)C1CCCc2c1[nH]c1ccc(Cl)cc21 (configuration not stated),Potency,[7],inactive
N#Cc1ccc(C(c2ccc(C#N)cc2)n2cncn2)cc1,Potency,[7],inactive
Cc1c(CCOc2ccc(C(=O)O)cc2)c2cc(Cl)ccc2n1C(c1ccccc1)c1ccccc1,Potency,[7],inactive
CCN(CC)CCCC(C)Nc1nc(C)cc(Nc2ccc3nc(C)cc(N)c3c2)n1 (configuration not stated),Potency,[7],inactive
CCC(=O)N[C@H]1CC[C@H](C(=O)N(C)c2ccc(-c3nc4ccccc4o3)cc2)C1,Potency,[7],inactive
CC(c1cc2ccccc2s1)N(O)C(N)=O (configuration not stated),Potency,[7],inactive
same,outcome,[9],inactive
C#Cc1cccc(Nc2ncnc3cc(OCCOC)c(OCCOC)cc23)c1,Potency,[8],inactive
same,outcome,[9],inactive
O=C(O)[C@@H](c1ccc(OCc2ccc3ccccc3n2)cc1)C1CCCC1,Potency,[7],inactive
COc1ccc(-c2c(-c3ccc(O)cc3O)n[nH]c2C)cc1,Potency,[7],inactive
C[C@]1(c2nc3c(C(N)=O)cccc3[nH]2)CCCN1,Potency,[7],inactive
CNC(=O)c1ccc(N2C(=S)N(c3ccc(C#N)c(C(F)(F)F)c3)C(=O)C2(C)C)cc1F,Potency,[7],inactive
c1ccc(-c2nn3c(c2-c2ccnc4cc(OCCN5CCOCC5)ccc24)CCC3)nc1,Potency,[7],inactive
Nc1cccc(S(=O)(=O)N2CCCN(S(=O)(=O)c3ccc4c(c3)OCCO4)CC2)c1,Potency,[7],inactive
COc1nc(-c2ccc3c(c2)OCO3)n(-c2ccc(NC(=O)CSc3ccccc3)cc2)n1,Potency,[7],inactive
CN[C@@H](C)C(=O)N[C@H]1CCCC[C@H]2CC[C@@H](C(=O)N[C@@H](c3ccccc3)c3cn(CCCCc4ccc(CCCCn5cc([C@@H](NC(=O)[C@@H]6CC[C@@H]7CCCC[C@H](NC(=O)[C@H](C)NC)C(=O)N76)c6ccccc6)nn5)cc4)nn3)N2C1=O,Potency,[7],3300 nM (active)
COc1cc(Oc2ccnc3cc(OC)c(OC)cc23)ccc1NC(=O)NC(C)c1nccs1 (configuration not stated),Potency,[7],inactive
Cc1cc([C@@H](C)Nc2ccccc2C(=O)O)c2nc(N3CCOCC3)cc(=O)n2c1,Potency,[7],inactive
CN(C(=O)c1ccc(F)cc1C(F)(F)F)C1CCN(c2nnc(-c3ccnn3C)c3ccccc23)CC1,Potency,[7],inactive
Cc1cc(Nc2nc(N[C@@H](C)c3ncc(F)cn3)ncc2Cl)n[nH]1,Potency,[7],1040 nM (active)
CC(C)(C)OC(=O)CN(Cc1ccc(Cl)cc1)Cc1ccc([N+](=O)[O-])s1,Potency,[7],inactive
CNC(=O)c1ccc(C)c(-n2c(C)cc(OCc3ccc(F)cc3F)c(Br)c2=O)c1,Potency,[7],inactive
CC1(C)CNc2cc(NC(=O)c3cccnc3NCc3ccncc3)ccc21,Potency,[7],inactive
Cc1cc2c(F)c(Oc3ncnn4cc(OC[C@@H](C)O)c(C)c34)ccc2[nH]1,Potency,[7],inactive
Cn1c(=O)c(F)c(Nc2ccc(I)cc2F)c2c(=O)n(C[C@@H](O)CO)cnc21,Potency,[7],inactive
CC(C)OC(=O)C1=CN(C(=O)c2ccc(F)c(F)c2)CC(C)(C)c2c1[nH]c1ccccc21,Potency,[7],inactive
Clc1ccc(Nc2nnc(Cc3ccncc3)c3ccccc23)cc1,Potency,[7],inactive
same,Potency,[8],inactive
same,outcome,[9],inactive
